These results are taken from PubChem BioAssay (Tox21).

Inconclusive results are not listed. Entries that show only a call come without a potency. Calls of active or inactive are those of the source. The call rests on the fitted dose curve.

The target in this assay is Beta-2 adrenergic receptor (Homo sapiens) (UniProt P07550). As to the kind of experiment: Adrenergic beta2 receptor (ADRB2) small molecule agonists, cell-based qHTS assay (AID 1963593).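 Further: CHO cells stably overexpressing human ADRB2.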 The settings on record: CHO-ADRB2 cells, cAMP HTRF, 30 min; series mostly up to 92.4 µM. A digest of the protocol:
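CHO cells stably over-expressing ADRB2 were plated overnight at 37C, then dosed with compounds plus a stimulation mix containing 100uM IBMX and 25uM Ro-20-1724 for 0.5hr at room temperature. cAMP was measured by HTRF competition, 1hr.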
(In qHTS, concentration-response curves come from the screen itself.)

Chain of Beta-2 adrenergic receptor (Homo sapiens) (P07550 whole entry, looked up): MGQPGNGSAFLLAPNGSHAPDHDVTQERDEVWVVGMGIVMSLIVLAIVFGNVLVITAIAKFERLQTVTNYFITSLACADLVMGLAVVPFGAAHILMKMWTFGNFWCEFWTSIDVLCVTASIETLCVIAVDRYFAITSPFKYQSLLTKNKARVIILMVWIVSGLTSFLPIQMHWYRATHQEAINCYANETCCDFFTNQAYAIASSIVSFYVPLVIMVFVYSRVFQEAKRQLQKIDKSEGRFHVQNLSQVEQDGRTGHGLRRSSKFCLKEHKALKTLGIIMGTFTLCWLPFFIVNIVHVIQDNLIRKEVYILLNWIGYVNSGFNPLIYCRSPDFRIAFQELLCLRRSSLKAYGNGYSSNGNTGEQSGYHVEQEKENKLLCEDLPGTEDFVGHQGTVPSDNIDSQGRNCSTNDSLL

With `CCCCOP(=O)(CCCC)OCCCC`, the Potency result is “inactive”.
In the case of `Nc1ccccc1C(=O)OCCc1ccccc1`, the Potency result was “inactive”.
`COC[C@@H](NC(C)=O)C(=O)NCc1ccccc1`: the Potency entry is “inactive”.
Next, `CC(C)NC(=O)N1CC(=O)N(c2cc(Cl)cc(Cl)c2)C1=O`: “inactive”; `CCC/C=N/O`: “inactive”; `CNC`: “inactive”.
Regarding `CN(C)c1ccccc1`, the Potency result was “inactive”.
With `O=C1C=CC(=O)C=C1`, the Potency result is “inactive”.
Next, `Cc1cc(Cl)ccc1OCC(=O)O`: “inactive”; `CCC(=O)OC1(c2ccccc2)CCN(C)CC1`: “inactive”.
The entry for `CCC(C)(C)c1ccc(O)cc1` is “inactive”; for `OCCCl` it is “inactive”; for `CCC(C)c1ccc(O)cc1` (stereo not given) it is “inactive”.
Turning to `c1ccc2c(c1)sc1ccccc12`, the Potency entry is “inactive”.
For `O=[N+]([O-])c1cc(Cl)ccc1Cl`, the Potency result was “inactive”.
As for `CC1(C)C(=O)NC(=O)NC1=O`, the Potency entry is “inactive”.
The entry for `CC(=O)CC(c1ccc(Cl)cc1)c1c(O)c2ccccc2oc1=O` (stereo not given) is “inactive”; for `Nc1ccccc1C(=O)O` it is “inactive”.
For the compound `CC(C)(C)C(=O)CCl`, the Potency entry was “inactive”.
Consider `[CH3][Sn]([Cl])([Cl])[Cl]`, for which the Potency result was “inactive”.
On to `O=C(O)c1nc(Cl)ccc1Cl`, for which the Potency entry is “inactive”.
Regarding `Nc1ccccc1C(=O)OCC(O)CO` (stereo not given), the Potency entry is “inactive”.
As to `O=NN1CCCC1`, the Potency entry was “inactive”.
On to `Cc1ccccc1N`, for which the Potency entry is “inactive”.
As for `CCCC[N+]1(C)CCCC1`, the Potency result is “inactive”.
On to `O=C(O)C(Br)Br`, for which the Potency result is “inactive”.
As to `C1CCC(NC2CCCCC2)CC1`, the Potency result was “inactive”.
As to `CNC(=O)NC(O)C(Cl)(Cl)Cl` (stereo not given), the Potency entry was “inactive”.
Next, `COS(=O)(=O)OC`: “inactive”; `COC(=O)c1c(C(F)F)nc(C(F)(F)F)c(C2=NCCS2)c1CC(C)C`: “inactive”.
Regarding `ClCCBr`, the Potency entry was “inactive”.
On to `CCCCOCCOC(C)=O`, for which the Potency result was “inactive”.
As to `CN1C(=O)NC(=O)C(C)(C2=CCCCC2)C1=O` (stereo not given), the Potency entry was “inactive”.
Regarding `NCCc1ccc(O)cc1`, the Potency entry was “inactive”.
For `O=C(NC(=O)c1c(F)cccc1F)Nc1cc(Cl)c(OC(F)(F)C(F)C(F)(F)F)cc1Cl` (stereo not given), the Potency result was “inactive”.
The entry for `c1ccc(P(c2ccccc2)c2ccccc2)cc1` is “inactive”; for `COC(C)(C)C` it is “inactive”.
With `COC(=O)NC(=S)Nc1ccccc1NC(=S)NC(=O)OC`, the Potency result is “inactive”.
Next, `CCCCCCCCCCOC(=O)c1ccccc1C(=O)OCCCCCCCCCC`: “inactive”.
Next, `OCCOc1ccccc1`: “inactive”.
For the compound `O=P1(N(CCCl)CCCl)NCCCO1` (stereo not given), the Potency entry was “inactive”.
Take `O=C(O)C(Cl)(Cl)Cl`: the Potency entry was “inactive”.
As to `CNC(=O)Oc1cccc2ccccc12`, the Potency result was “inactive”.
As to `COc1ccc(O)c(C(C)(C)C)c1`, the Potency entry is “inactive”.
Next, `CCCOC(=O)c1ccccc1C(=O)OCCC`: “inactive”; `O=[N+]([O-])c1cc([As](=O)(O)O)ccc1O`: “inactive”.
As for `CN(C)CCc1c[nH]c2cccc(OP(=O)(O)O)c12`, the Potency entry is “inactive”.
In the case of `CCCCC(CC)COC(=O)c1c(Br)c(Br)c(Br)c(Br)c1C(=O)OCC(CC)CCCC` (stereo not given), the Potency result was “inactive”.
On to `O=S(=O)(c1ccc(O)cc1)c1ccc(O)cc1`, for which the Potency entry is “inactive”.
Turning to `[N-]=[N+]=[N-]`, the Potency entry was “inactive”.
With `CC(C)C(=O)OCC(C)(C)C(OC(=O)C(C)C)C(C)C` (stereo not given), the Potency result was “inactive”.
`O=P(Cl)(Cl)Cl`: the Potency result is “inactive”.
As to `O=C(Cl)CCl`, the Potency entry was “inactive”.
On to `CN(C)C(=O)Nc1cccc(C(F)(F)F)c1`, for which the Potency entry is “inactive”.
Take `O=[N+]([O-])c1ccc(CBr)cc1`: the Potency result is “inactive”.
Regarding `CCCCN=C=O`, the Potency result is “inactive”.
Turning to `CC(C)=CCN1CC[C@@]2(C)c3cc(O)ccc3C[C@@H]1[C@@H]2C`, the Potency entry was “inactive”.
Consider `C#C[C@]1(O)CC[C@H]2[C@@H]3CCC4=CC(=O)CC[C@]4(C)[C@H]3CC[C@@]21C`, for which the Potency entry is “inactive”.
In the case of `O=C(O)CCCc1ccc(N(CCCl)CCCl)cc1`, the Potency entry was “inactive”.
Next, `C[C@]12CCC(=O)C=C1CC[C@@H]1[C@@H]2CC[C@@]2(C)[C@H]1CC[C@]2(C)O`: “inactive”; `CCN(CC)c1ccccc1`: “inactive”.
Consider `Cc1ccc2cc(C)ccc2c1`, for which the Potency entry was “inactive”.
With `O=C(O)c1nn(Cc2ccc(Cl)cc2Cl)c2ccccc12`, the Potency entry is “inactive”.
`C=CCOC(Cn1ccnc1)c1ccc(Cl)cc1Cl` (stereo not given): the Potency result is “inactive”.
On to `O=C(NC(=O)c1ccccc1Cl)Nc1ccc(OC(F)(F)F)cc1`, for which the Potency result is “inactive”.
